# Results as given in PubChem BioAssay (NCI).
# Compounds without any hit were thinned out: in the full panel of roughly 83,000, 20% have a hit.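 Negative percent growth values reflect cell death: -40 means 40% of the cells present at the start died, and -100 means all died.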 Values without a mark were called inactive. Calls of active or inactive are those of the source. How the source made its calls: active means growth percent below 10; inactive means the rest.
# Tests used:
# Assay in all cases: NCI-60 one-dose screen, 48 h (100 = growth as untreated, 0 = no growth, -100 = all killed)
# Conditions in all cases: 10 µM unless noted
# [1] = test system: SK-MEL-2 melanoma
# [2] = test system: SN12C renal
# [3] = test system: UO-31 renal
# [4] = test system: TK-10 renal
# [5] = test system: ACHN renal
# [6] = test system: CAKI-1 renal
# [7] = test system: A498 renal
# [8] = test system: CCRF-CEM leukemia
# [9] = test system: MOLT-4 leukemia
Compound,growth [1],growth [2],growth [3],growth [4],growth [5],growth [6],growth [7],growth [8],growth [9]
NCc1cn2cc(Cl)sc2n1,102%,105%,88.8%,92.1%,102%,102%,90.8%,103%,110%
Cc1ccc(S(=O)(=O)N(CCc2ccc(Cl)cc2)S(=O)(=O)c2ccc(C)cc2)cc1,75.3%,105%,70%,83.9%,95.2%,72.8%,115%,83.7%,66.5%
N#CC1=C(N)Oc2c(ccc3ccccc23)C1c1cccs1 (stereo unspecified),52.5%,26.5%,46.5%,77.6%,35.2%,48.9%,-5.58% (active),5.17% (active),1.98% (active)
CC1(C)OCC2OC3(C(=O)O)OC(C)(C)OC3C2O1 (stereo unspecified),105%,106%,94.2%,102%,103%,103%,93.6%,108%,97.9%
COc1ccc(N(Cc2cc(OC)c(OC)c(OC)c2)C2OC(=O)c3ccccc32)cc1 (stereo unspecified),21.5%,52.8%,53.5%,53.5%,61.5%,45.7%,14%,9.62% (active),19.2%
Cc1cc(Nc2nc(N3CCN(C)CC3)nc3ccccc23)n[nH]1,43.5%,68.1%,54.9%,54.8%,41.3%,13.4%,16.9%,65.3%,69.9%
Nc1c(C(=O)Nc2cccc3c2OCCO3)sc2nc3c(cc12)C(=O)CCC3,64.9%,41.3%,53%,73.3%,55.4%,47.6%,-1.97% (active),16.5%,57.6%
C(=N\Nc1ccccn1)/c1ccccn1,48.9%,36.5%,-10.7% (active),17.5%,14.1%,10.5%,22.4%,0.917% (active),18.8%
CCOC(=O)N1CCN(c2nc(Nc3cc(C)[nH]n3)c3ccccc3n2)CC1,52.4%,45.8%,47.4%,40.9%,50.7%,20.8%,-21.8% (active),40.1%,69.1%
COc1cccc2c1C(=O)c1c(O)c3c(c(O)c1C2=O)C[C@@](O)(/C(C)=N/NC(=O)c1ccc(Cl)cc1)C[C@@H]3OC1CC(N)C(O)C(C)O1 (stereo partly specified),-81.1% (active),5.79% (active),-40.4% (active),-23.2% (active),-36.3% (active),-53.2% (active),-88.4% (active),-10.8% (active),-31.3% (active)
COc1ccc(-c2c(C)noc2-c2ccc(O)cc2O)cc1,101%,85.7%,87.3%,99.8%,90.3%,95.8%,88%,71.7%,59.1%
Cc1cc(Nc2nc(N3CCNCC3)nc3ccccc23)n[nH]1,53.6%,76.1%,64.3%,60.5%,41.5%,20.1%,45.3%,108%,101%
Cc1ccn2c(-c3csc(Nc4cccc(O)c4)n3)c(C)nc2c1,24.2%,20.8%,40.4%,57.2%,26%,80.6%,64.7%,23.7%,-7.6% (active)
CCOC(=O)/C=C/c1ccc(C(=O)OCC)[nH]1,47%,80.7%,72.1%,62.6%,64.9%,35.5%,49.8%,82.8%,75.8%
C#Cc1nc2ccccc2c(=O)[nH]1,-21.9% (active),-41.3% (active),-72% (active),-42.3% (active),-69.2% (active),-86.4% (active),-61.5% (active),-17% (active),-21.4% (active)
COc1cnc2c(c1)C(=O)c1c-2n(CCCBr)c(=O)c2cc([N+](=O)[O-])ccc12,6.39% (active),-15.3% (active),-10.8% (active),36.5%,3.87% (active),2.8% (active),-29.8% (active),8.19% (active),7.84% (active)
O=C1Nc2ccccc2/C1=C/C(=N/c1nnc(-c2ccccc2)s1)c1ccccc1,97.4%,41.8%,-87.2% (active),-39.7% (active),-54.8% (active),-10.2% (active),106%,-45% (active),-24.2% (active)
COc1cc(/C=N/N(C)C)ccc1O,101%,94.9%,89.1%,94.5%,100%,102%,75.7%,94.5%,89.7%
COc1ccc(C(=O)c2sc3nc(-c4ccccc4OC)ccc3c2N)cc1OC,89.5%,66.1%,53.4%,79.7%,66.9%,62.4%,47.7%,26.5%,-45% (active)
CCOC(=O)C(Cc1cc(I)c(O)c(I)c1)NC(=O)c1ccccc1 (stereo unspecified),97.6%,97.6%,92.2%,88.4%,93.5%,95.7%,78.7%,95.3%,91.5%
Cc1ccc(C2CC3c4ccccc4C2C2CCCCN32)cc1 (stereo unspecified),88.2%,90.3%,91.7%,97.1%,97.8%,95%,139%,92.2%,94.8%
COc1cc(C2C(C(=O)c3cccs3)=C(O)C(=O)N2CCN2CCOCC2)cc(OC)c1OC (stereo unspecified),102%,104%,97.3%,99.2%,102%,101%,84.8%,120%,129%
COc1cc(C2CC(=O)Nc3c2cnn3Cc2ccco2)cc2c1OCCO2 (stereo unspecified),86.8%,91.3%,97%,102%,93.1%,96.9%,64.3%,111%,65.6%
O=C([C@@H](COCc1ccccc1)N1C(=O)[C@@H](N2C(=O)OC[C@@H]2c2ccccc2)[C@H]1/C=C/c1ccccc1)N1CCC(CCN2CCCCC2)CC1,71.7%,83.4%,69.3%,59.8%,99%,99.9%,50.1%,95.4%,62.8%
OC(c1cc(-c2ccccc2)nc2ccc(Cl)cc12)C1CCCCN1 (stereo unspecified),89.2%,66.3%,20.5%,71.3%,22.1%,34.3%,64.6%,64.6%,27.5%
CCCCCCCCOC(=O)CC[C@@H](C)[C@H]1CC[C@H]2[C@@H]3[C@H](OC(=O)CCN)C[C@@H]4C[C@H](OC(=O)CCN)CC[C@]4(C)[C@H]3C[C@H](OC(=O)CCN)[C@]12C,126%,77.6%,105%,136%,96.2%,108%,131%,-37.5% (active),26.1%
C#Cc1nc(Nc2cc(C)[nH]n2)c2ccccc2n1,-53.2% (active),-31.6% (active),-36.1% (active),-21.3% (active),-42.4% (active),-70% (active),-93.6% (active),2.05% (active),-19.8% (active)
C=C1CCC2C3(C)COC(c4cccc(Cl)c4)OC3CCC2(C)C1/C=C/C1=CCOC1=O (stereo unspecified),85.6%,87.2%,38.8%,88.3%,71.5%,70.6%,64.5%,48.4%,33.2%
Cc1ccc(NC(=O)c2sc3nc4c(cc3c2N)C(=O)CCC4)cc1C,37%,52.9%,56.6%,59.9%,52.2%,35.7%,-2.89% (active),13.6%,27.6%
